Only some compounds are listed: those with a hit (about 2.2% of all), similar ones and a draw of the others.
TLR4-MyD88 BLA: TLR4-MyD88 interaction inhibition in cells | O00206+Q99836 | HeLa CL3-4 TLR4/MyD88 BLA complementation, FRET ratio | inhibition, % at 8.4 µM | hit rate 0.18% among 200,000 | AID 861; in the data active = inhibition above about 25%
TMEM16A inh: mouse TMEM16A channel inhibition, primary screen | Q8BHY3 | HEK293 TMEM16A/YFP iodide influx fluorescence, ionomycin | normalized B-score (activity score, 25-100; higher = stronger inhibition) at 10 µM | hit rate 1.2% among 310,000 | AID 588511;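 active = ratio plate-corrected score three or more library SD toward inhibition, starting fluorescence score within five deviations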;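 also: score derived from kinetic fluorescence span divided by baseline fluorescence per well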
Target sequence (Q8BHY3 whole entry, looked up): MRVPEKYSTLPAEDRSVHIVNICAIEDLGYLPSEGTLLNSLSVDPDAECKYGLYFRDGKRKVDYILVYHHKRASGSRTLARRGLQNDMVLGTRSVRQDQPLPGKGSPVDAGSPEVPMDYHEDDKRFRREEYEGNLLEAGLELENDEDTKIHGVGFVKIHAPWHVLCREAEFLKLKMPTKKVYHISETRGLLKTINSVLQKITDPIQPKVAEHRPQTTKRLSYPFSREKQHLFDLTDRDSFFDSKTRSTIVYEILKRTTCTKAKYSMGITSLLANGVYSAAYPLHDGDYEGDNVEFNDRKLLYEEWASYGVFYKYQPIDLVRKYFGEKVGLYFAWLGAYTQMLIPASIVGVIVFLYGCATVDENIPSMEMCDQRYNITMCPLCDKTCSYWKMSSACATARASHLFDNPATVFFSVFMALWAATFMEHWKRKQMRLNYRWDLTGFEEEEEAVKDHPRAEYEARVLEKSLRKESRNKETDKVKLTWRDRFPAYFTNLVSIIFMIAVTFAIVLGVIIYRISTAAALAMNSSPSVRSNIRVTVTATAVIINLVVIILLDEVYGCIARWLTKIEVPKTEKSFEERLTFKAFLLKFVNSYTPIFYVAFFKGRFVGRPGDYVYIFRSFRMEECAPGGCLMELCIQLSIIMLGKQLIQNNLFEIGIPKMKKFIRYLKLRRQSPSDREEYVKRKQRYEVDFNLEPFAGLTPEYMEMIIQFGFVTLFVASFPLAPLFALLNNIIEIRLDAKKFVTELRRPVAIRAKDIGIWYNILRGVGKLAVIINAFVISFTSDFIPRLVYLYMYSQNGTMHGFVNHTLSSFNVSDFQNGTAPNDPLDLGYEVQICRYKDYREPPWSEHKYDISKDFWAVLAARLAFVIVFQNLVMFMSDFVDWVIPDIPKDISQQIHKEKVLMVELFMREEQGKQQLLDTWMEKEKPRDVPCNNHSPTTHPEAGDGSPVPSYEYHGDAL
NOD2-RIPK2 inh: blocks binding of human NOD2 to RIPK2; hit rate 0.38% among 360,000; AID 624267; CHO BLA complementation NOD2-RIPK2, CCF4 ratio; inhibition, % at 4.98 µM; O43353; in the data active = inhibition above about 21%
GRK2 inh: inhibitors of human GRK2 displacing RNA aptamer; AID 488847; hit rate 0.59% among 330,000; inhibition of aptamer binding, % at 10 µM; bead flow cytometry, FAM-aptamer displacement from GRK2; P25098;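 active = inhibition of aptamer binding above 40%, roughly 3 SD of noise, on plates passing a quality check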;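 also: median bead fluorescence of bound FAM aptamer so fluorescent compounds give negative values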
TLR9-MyD88 inh: inhibitors of human TLR9-MyD88 binding; Q9NR96+Q99836; CHO BLA complementation TLR9-MyD88, CCF4 FRET ratio; inhibition, % at 4.98 µM; hit rate 0.21% among 340,000;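 active = inhibition above the mean over all tested compounds plus 3 SD, cut at about 21% in these data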
ANO1 activ: activators or potentiators of mouse TMEM16A chloride channel; Q8BHY3; HEK293 TMEM16A/YFP-H148Q/I152L, iodide quench fluorescence; stronger effect = lower value; B-score at 10 µM; hit rate 0.3% among 340,000; AID 623877;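 active = fluorescence-ratio B-score plate-corrected deviation score at least 3 library SD below zero, with starting fluorescence score within 5 deviations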;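 also: channel opened by trigger with iodide after compound preincubation; score built on the fluorescence ratio of max minus min over baseline; more negative score means more quench and so TMEM16A activation or potentiation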
TLR9-MyD88 conf: TLR9-MyD88 interaction inhibition, confirmation | shares compounds with TLR9-MyD88 inh | CHO TLR9/MyD88 BLA complementation, CCF4 FRET ratio | inhibition, % at 4.98 µM | hit rate 51% among 680;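 active = mean inhibition across three repeats above about 21% taken from the earlier screen, limit read from the data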;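 also: blue over green emission ratio reports constitutive TLR9 MyD88 association via BLA complementation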
BLA counter-1: counter-screen for TLR9-MyD88 inhibitors: non-selective beta-lactamase inhibitors. AID 540251. hit rate 7% among 680. shares compounds with TLR9-MyD88 inh. inhibition, % at 4.98 µM. CHO-BLA cells, CCF4 FRET ratio, BLA reporter;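 active = mean inhibition above a 50% cutoff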;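 also: counterscreen of TLR9-MyD88 hits on CMV-driven BLA in CHO-K1 cells; higher means less blue over green ratio so more BLA blockade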
TLR9 CHO tox: CHO cell toxicity counter-screen for TLR9-MyD88 inhibitors. shares compounds with TLR9-MyD88 inh. TLR9-MyD88 CHO cells cytotoxicity, luminescence. hit rate 39% among 680. AID 588336. inhibition, % at 4.98 µM; in the data active = inhibition above about 11%
NOD2-RIPK2 conf: NOD2-RIPK2 interaction inhibition confirmed; shares compounds with NOD2-RIPK2 inh; hit rate 70% among 1,200; AID 624370; inhibition, % at 4.98 µM; CHO cells, NOD2-RIPK2 BLA complementation, CCF4 FRET;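 active = mean inhibition across replicates above a set limit taken from the earlier primary screen, cut at about 21% in these data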
BLA counter-2: hits BLA reporter in NOD2-RIPK2 inhibitor counterscreen | shares compounds with NOD2-RIPK2 inh | CHO BLA reporter, CCF4 FRET ratio | inhibition, % at 4.98 µM | hit rate 57% among 1,200 | AID 624371;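 active = mean inhibition above the low-control mean inhibition plus three low-control SD, cut at about 11% in these data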
Hits are given with their value; – = inactive; · = no result shown.

SMILES | TLR4-MyD88 BLA | TMEM16A inh | NOD2-RIPK2 inh | GRK2 inh | TLR9-MyD88 inh | ANO1 activ | TLR9-MyD88 conf | BLA counter-1 | TLR9 CHO tox | NOD2-RIPK2 conf | BLA counter-2
O=S(=O)(Nc1cccc2cccnc12)c1ccccc1 | · | – | 39 | – | 35 | – | – | – | 98 | 54 | 18
Nc1cccc2c1C(=O)N(C(=O)c1cccc(S(=O)(=O)N3CCCCCC3)c1)C2=O | – | – | 28 | – | 25 | – | – | – | – | 33 | 38
Cc1c(Cl)c(=O)n2c(=O)c(Cl)c(C)n12 | – | – | 24 | – | 26 | – | – | – | – | 37 | 40
CC(C)(C)OC(=O)NCC(=O)Oc1cc2oc(=O)cc(-c3ccccc3)c2cc1Cl | – | – | 36 | – | 47 | – | – | – | – | 43 | 48
O=C(Nc1ccc(F)cc1)c1nc(S(=O)(=O)Cc2ccccc2)ncc1Cl | · | – | 93 | – | 36 | – | 48 | – | 99 | 90 | 43
[O-][n+]1ccccc1/C=C/c1ccccc1 | · | – | – | · | – | – | · | · | · | · | ·
Cc1ccc(NC(=O)c2nc(S(=O)(=O)Cc3ccccc3)ncc2Cl)cc1 | · | – | 92 | – | 45 | – | 45 | – | 99 | 90 | 41
Cc1ccccc1CS(=O)(=O)c1ncc(Cl)c(C(=O)Nc2ccc(F)cc2)n1 | · | – | 94 | – | 34 | – | 34 | – | 90 | 83 | 33
Nc1ccc2c3c(cccc13)-c1ccccc1-2 | · | · | 67 | · | 62 | – | 58 | 54 | – | 74 | 81
CC(=O)OCCn1c2nc(=O)[nH]c(=O)c-2nc2cc(C)c(C)cc21 | · | – | 23 | – | 21 | – | – | – | – | – | 23
COc1cc(CN2CCC(C(=O)NCC(C)(C)CN(C)C)CC2)ccc1OCc1ccccc1 | · | – | – | – | – | – | · | · | · | · | ·
COc1ccccc1-c1c(-c2ccc(OCC(=O)NN)cc2O)n[nH]c1C(F)(F)F | – | – | – | – | – | – | · | · | · | · | ·
O=[N+]([O-])c1c(Nc2cccc(O)c2)cc(Cl)c2nonc12 | · | 25 | 98 | – | 46 | -11 | 61 | – | 98 | 108 | 29
COc1cc(-c2noc(C)c2C(=O)NCCCN2CCCC2=O)cc(OC)c1OC | · | · | – | – | – | – | · | · | · | · | ·
COc1ccc(OC)c(NC(=O)c2nc(S(=O)(=O)Cc3ccccc3)ncc2Cl)c1 | · | – | 94 | – | 57 | – | 53 | – | 99 | 102 | 49
Nc1nc2ncccn2c1-c1ccc(F)cc1 | · | · | – | · | · | · | · | · | · | · | ·
CCN(CC)c1ccc2cc(-c3nnc(-c4ccc(Br)cc4)o3)c(=O)oc2c1 | – | · | · | · | · | · | · | · | · | · | ·
Cc1ccc(NC(=O)CNC(=O)Cn2cnc3sc(C)c(C)c3c2=O)cc1F | · | – | – | – | – | – | · | · | · | · | ·
Cc1nc2ccccc2cc1C(=O)NCc1ccccc1 | · | – | – | – | – | – | · | · | · | · | ·
